This excerpt belongs to a sample that is enriched for hits.
Pf Dd2 growth: inhibitors of Plasmodium falciparum Dd2 growth. P. falciparum Dd2 growth, SYBR Green, 72 h. Potency, µM (highest dose often 28.9 µM), for the others: top-dose activity, negative = inhibition, usual class: inhibitors. actives 4.3% (n = 120,000). AID 1347417; active = well fitted inhibition curve with a large enough effect;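 also: plate controls were DMSO vehicle for no effect and reference drug for full effect; nearly all actives have a fitted effect of over 65% in size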
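Readout: SYBR Green fluorescence, 485 nm excitation, 535 nm emission, after ~16 h lysis at 37C. Before that, Dd2-infected red cells (2.5% hematocrit) grew 72 h with compound, 29 uM top final concentration.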
Numbers without * were called inactive; [ ] = dose if it differs, or a comment. Potency is read from the fitted curve at half-maximal effect.

For COc1cccc(CCC(=O)N2CCCC(Nc3ccc(F)cc3)C2)c1 (stereo not given) the results were Pf Dd2 growth -11%.
For O=C(NC1CCN(Cc2ccccc2)CC1)c1ccc(Cn2c(=O)c3ccccc3n(Cc3ccc(Cl)cc3)c2=O)cc1 the results were Pf Dd2 growth 5µM*.
For Cc1ccc(-n2c(=O)c3cccnc3n2CC(=O)Nc2cccc(C)c2C)cc1 the results were Pf Dd2 growth 3.5µM*.
`CCCOCC(=O)N1CCCC(c2cc(N3CCCC3)nc(C)n2)C1` (stereo not given) gave Pf Dd2 growth -5%.
O=C1CCCCC(C(=O)NCc2ccccc2)N1 (stereo not given) was read as Pf Dd2 growth 18%.
`Cc1cc(N2CCCCC2)nc2ccc(NC(=O)/C=C/c3ccc(OC(C)C)cc3)cc12` gave Pf Dd2 growth 10µM*.
Screening CN1c2cc(C(=O)NCc3cccc(Cl)c3)ccc2C(=O)N2CCCCCC21 (stereo not given) returned Pf Dd2 growth inactive.
`Cc1c(CNC2CCCCC2)c(C(=O)O)c(C)n1Cc1ccc(Cl)cc1` gave Pf Dd2 growth -25%.
Screening CC[C@H]1CN(C(=O)c2ccnc(Cl)c2)CC[C@H]1CC(=O)NCc1cccnc1 returned Pf Dd2 growth 1%[44.1 µM].
For CC(C)CC(=O)Nc1ccc2c(c1)CCC(=O)N2CC(C)C the results were Pf Dd2 growth inactive.
O=C1CC(c2ccccc2)N(C(=O)CNC(=O)c2cccnc2)CCCCCCN1 (stereo not given) was read as Pf Dd2 growth 24%.
N#Cc1cccc(CN2CCOC[C@H](O)C2)c1 was read as Pf Dd2 growth -2%[44.1 µM].
`CN(C)Cc1cn2c(=O)n(C)cc(-c3ccc(O)c(F)c3)c2n1` gave Pf Dd2 growth inactive.
Screening c1cncc(-c2cnc([C@@H]3COCCN3Cc3ncc[nH]3)[nH]2)c1 returned Pf Dd2 growth -10%[44.1 µM].
CCOc1ccc(C(=O)c2cn(Cc3cccc(OC)c3)c3cc4c(cc3c2=O)OCO4)cc1 was read as Pf Dd2 growth -27%.
`Cc1noc(-c2ccn3c(CNC(=O)c4cccc(Cl)c4)nnc3c2)n1` gave Pf Dd2 growth inactive.
Screening CN1C(=O)C(c2ccccc2)CC12CCN(C(=O)C1CCCC1)CC2 (stereo not given) returned Pf Dd2 growth -2%.
For Cc1ccc(NC(=O)c2c(C)nc3sc(C(=O)Nc4ccc(F)cc4)c(N)c3c2-c2ccc(C)o2)c(C)c1 the results were Pf Dd2 growth 3.5µM*.
Screening O=C(NCc1ccccn1)c1nc(-c2cccnc2)c2ccccn12 returned Pf Dd2 growth -14%[44.1 µM].
Screening CCCC(=O)N1CCc2cn(C)c3cccc(c23)C1 returned Pf Dd2 growth inactive.
`Cn1cnnc1CC1CCCN(C(=O)c2ccccc2)C1` (stereo not given) gave Pf Dd2 growth 12%.
Screening COc1ccc(-c2cc(-c3ccc4c(c3)CNC4=O)cn3cncc23)cc1 returned Pf Dd2 growth 4.5µM*.
`Cn1nccc1C(=O)N1CCC2(CC1)CC(Cc1nc(C3CC3)no1)CCO2` (stereo not given) gave Pf Dd2 growth inactive.
Screening O=C1CCCCC(C(=O)NCC2CCCCC2)N1 (stereo not given) returned Pf Dd2 growth 13%.
For Cc1ccc(NC(=O)C[C@H]2NC(=O)c3ccccc3NC2=O)c(Cl)c1 the results were Pf Dd2 growth -12%.
`COCCOC1CCOC2(CCN(C(=O)c3nccc4ccccc34)CC2)C1` (stereo not given) gave Pf Dd2 growth -1%.
CCCc1cnc(C)nc1N1CCC(c2nnc(CN(C)C)n2CC)CC1 was read as Pf Dd2 growth -18%.
Screening Cc1nn(C)c(C)c1S(=O)(=O)N1CCCCCCn2c(nnc2-c2ccc(F)cc2)CC1 returned Pf Dd2 growth inactive.
For Cc1cn2nc(C(=O)NCc3ccccc3Cl)cc2c(N2CCCC2)n1 the results were Pf Dd2 growth 8.9µM*.
CN(C)c1cccc(C(=O)Nc2nc3ccc(S(=O)(=O)N4CCCC4)cc3s2)c1 was read as Pf Dd2 growth 13µM*.
O=C(CCC1CCN(C(=O)c2ccccc2)CC1)Nc1ccccc1 was read as Pf Dd2 growth -1%.
For OC[C@@H]1O[C@H](CNC2CCOCC2)[C@H](N2CCOCC2)[C@@H]1O the results were Pf Dd2 growth -9%[44.1 µM].
For Cn1cc(CN2C[C@H](C(=O)NCc3cccc(F)c3)C[C@H]2c2cccc(C(F)(F)F)c2)cn1 the results were Pf Dd2 growth 8.9µM*.
O=C(Nc1ccc2ncnc(N3CCCCC3)c2c1)c1cc(F)cc(F)c1 was read as Pf Dd2 growth -20%.
For Clc1ccc(-c2nnc3n2CCN(CC2CCCCC2)C3)cc1 the results were Pf Dd2 growth -26%.
COc1cc(CN2CCN(Cc3ccc(-n4cccn4)cc3C)CC2CCO)cc(OC)c1 (stereo not given) was read as Pf Dd2 growth -11%.
Screening N#CC1CCN(C(=O)c2nc(-c3ccc(F)cc3)c3cnccn23)CC1 returned Pf Dd2 growth inactive.
`COCC(=O)NC1CCC12CCN(C(=O)c1ccc(C#N)cc1)CC2` (stereo not given) gave Pf Dd2 growth 1%.
For CCn1cnnc1CCNC(=O)c1cc(=O)n(C)c(=O)n1C the results were Pf Dd2 growth -8%.
`Cc1cccc(N2CCN(C(=O)CCc3c(C)nc4c(c3C)c(=O)n(C)c(=O)n4C)CC2)c1C` gave Pf Dd2 growth 20%.
`Cc1c(C(=O)OCc2ccccc2)[nH]c2c1C(=O)CC(c1ccc(Cl)cc1)C2` (stereo not given) gave Pf Dd2 growth -2%.
COCCNc1sc(S(=O)(=O)c2ccc(C)cc2)nc1S(=O)(=O)c1ccc(C)cc1 was read as Pf Dd2 growth -16%.
`Cc1c(Cl)cccc1NC(=O)NCC1CCOCC1` gave Pf Dd2 growth 9%.
COc1ccccc1C(=O)N1CCC2(CC1)CC(=O)c1ccc(Cl)cc1O2 was read as Pf Dd2 growth -18%.
Screening COCC[C@]1(O)CCN(C(=O)CN2C(=O)CNC2=O)C[C@H]1C returned Pf Dd2 growth 4%.
Screening COC[C@@H]1CN(Cc2cc(F)c(F)c(F)c2)C[C@H]1C(=O)NC1CC1 returned Pf Dd2 growth -16%.
Screening Cc1ccccc1CNC(=O)c1ccc(Cn2c(SCc3ccccc3)nc3cccnc32)cc1 returned Pf Dd2 growth 11µM*.
`C#CCNC(=O)C1CN(Cc2ccccc2)C(=O)N1` (stereo not given) gave Pf Dd2 growth -13%[44.1 µM].
For Cc1noc(C)c1[S+](=O)([O-])N1CCC2(CC1)COc1ccccc1NC2=O the results were Pf Dd2 growth 8.9µM*.
`CC(C)NC(=O)N(C1CC1)C1CCOC2(CCN(C(=O)c3ccc4nc[nH]c4c3)CC2)C1` (stereo not given) gave Pf Dd2 growth 35%.
Screening Cc1cc(OCC(=O)NCC2(N3CCOCC3)CCCCC2)ccc1Cl returned Pf Dd2 growth inactive.

Compound activity (PubChem)
